Calls of active or inactive are those of the source. Unless noted, no rule for the calls is given here.
Legend:
[1] = test system: Wnt5a (protein binding on small-molecule microarray); experiment: small molecules binding Wnt5a protein – biophysical, small-molecule microarray, 635/667 nm fluorescence, primary screen (AID 1142); details: 635 nm fluorescence, higher = more signal;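 also: fluorescence read at 667 nm with signal to noise per printed feature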
[2] = ATP-based viability of Huh7 replicon cells – cell-based, CellTiter-Glo luminescence, basal, 48 h, cytotoxicity control for HCV replication inhibitor project, primary screen (AID 1143); details: higher = more signal, called active from +8 up or from −8 down;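 also: Huh7 hepatoma cells carrying a hepatitis C replication reporter with no stimulus; test concentration not given here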
[3] = Pseudomonas biofilm growth suppression – PAO1 strain, BacTiter-Glo luminescence, LB-PBS, primary screen (AID 1144); details: P. aeruginosa PAO1 biofilm, 12 h, higher = more signal
[4] = basal CRE-LacZ reporter activity in PC12 – cell-based, unstimulated, primary screen (AID 1145); details: no forskolin, luminescence, 4.5 h, higher = more signal, called active from +8 up or from −8 down
[5] = forskolin-driven CRE-LacZ activity in PC12 – cell-based, CRE-LacZ reporter, forskolin-stimulated, primary screen (AID 1146); details: luminescence, 4.5 h, higher = more signal, called active from +8 up or from −8 down;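 also: PC12 cells with 6xCRE LacZ reporter stimulated by forskolin 10 µM; beta-galactosidase reporter signal reflecting CREB driven transcription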
[6] = molecular target: Streptavidin (Streptomyces avidinii) (UniProt P22629); experiment: compounds binding control protein streptavidin – biophysical, small-molecule microarray, 635/667 nm fluorescence, artefact control for SMM compound annotation, primary screen (AID 1147); details: higher = more signal;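 also: signal reflects streptavidin binding to arrayed compounds as a control protein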
[7] = probe aInhba binding on compound microarray – biochemical, small-molecule microarray, 635/667 nm fluorescence, primary screen (AID 1148); details: higher = more signal;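 also: score merges 667nm spot fluorescence with signal-to-noise for antibody binding to printed compounds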
Torsin-1A (Homo sapiens) [8] = molecular target: Torsin-1A (Homo sapiens) (UniProt O14656); experiment: TOR1A wild-type binding on microarray – cell lysate, small-molecule microarray, lysate, 635/667 nm, primary screen (AID 1149); details: COS7 hTOR1A-WT lysate, 635 nm fluorescence, higher = more signal
Torsin-1A (Homo sapiens) [9] = molecular target: Torsin-1A (Homo sapiens) (UniProt O14656); experiment: torsin A mutant lysate binding on microarrays – cell lysate, small-molecule microarray, COS7 lysate, 635/667 nm fluorescence, primary screen (AID 1150); details: COS7 hTOR1A mutant lysate, 635 nm fluorescence, higher = more signal;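 also: score pools 667 nm emission and signal to noise measuring lysate protein binding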
[10] = test system: Sonic hedgehog protein (Shh); experiment: Sonic hedgehog microarray binding compounds – biochemical, small-molecule microarray, 635/667 nm fluorescence, primary screen (AID 1151); details: 635 nm fluorescence, higher = more signal;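 also: Shh protein binding to compounds spotted on small-molecule microarray slides; score combines spot fluorescence intensity with signal-to-noise across triplicate slides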

Torsin-1A (Homo sapiens), sequence (O14656 whole entry, looked up): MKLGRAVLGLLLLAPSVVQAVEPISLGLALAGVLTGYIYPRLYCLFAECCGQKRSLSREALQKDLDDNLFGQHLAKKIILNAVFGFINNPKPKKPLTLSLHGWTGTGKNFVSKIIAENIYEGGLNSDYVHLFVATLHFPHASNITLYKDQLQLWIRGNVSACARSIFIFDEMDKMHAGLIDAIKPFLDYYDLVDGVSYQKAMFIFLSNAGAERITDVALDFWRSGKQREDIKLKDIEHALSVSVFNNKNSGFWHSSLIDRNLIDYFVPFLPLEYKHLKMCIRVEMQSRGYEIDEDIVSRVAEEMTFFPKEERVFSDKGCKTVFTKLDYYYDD
Streptavidin (Streptomyces avidinii), sequence (P22629 whole entry, looked up): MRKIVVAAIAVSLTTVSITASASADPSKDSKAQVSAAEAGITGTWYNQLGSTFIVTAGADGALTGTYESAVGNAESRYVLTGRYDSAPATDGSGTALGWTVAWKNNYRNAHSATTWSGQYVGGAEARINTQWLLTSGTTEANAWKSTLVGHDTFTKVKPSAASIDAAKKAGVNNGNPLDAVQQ

CCS[C@H]1[C@@H](C(=O)O)[C@H](c2ccc(C)cc2)N(S(=O)(=O)c2ccc(C)cc2)[C@@H]1CC
composite z-score [1]: 0.261 | z-score [2]: -0.0715 (inactive) | z-score [3]: -0.54 (inactive) | z-score [4]: -0.928 (inactive) | z-score [5]: -0.334 (inactive) | composite z-score [6]: 0.68 | composite z-score [7]: 0.206 | composite z-score (Torsin-1A (Homo sapiens) [8]): -0.0832 | composite z-score (Torsin-1A (Homo sapiens) [9]): 0.477 | composite z-score [10]: -0.7

CC(C)C(O)C1C=CC2C(=O)N(c3ccccc3)C(=O)C2N1Nc1ccc([N+](=O)[O-])cc1 (stereo not given)
composite z-score [1]: 0.774 | z-score [2]: -0.208 (inactive) | z-score [3]: 0.21 (inactive) | z-score [4]: -0.368 (inactive) | z-score [5]: -0.343 (inactive) | composite z-score [6]: 0.122 | composite z-score [7]: 0.726 | composite z-score (Torsin-1A (Homo sapiens) [8]): 0.0373 | composite z-score (Torsin-1A (Homo sapiens) [9]): 0.142 | composite z-score [10]: -0.688

COCCOC(=O)N1C(=O)[C@@]2(c3cc(C#Cc4ccc(OC)cc4)ccc31)[C@H](c1ccc(OCCO)cc1)N1[C@H](c3ccccc3)[C@H](c3ccccc3)OC(=O)[C@H]1[C@@H]2C(=O)N1CCN(c2ncccn2)CC1
composite z-score [1]: 0.377 | z-score [2]: -0.438 (inactive) | z-score [3]: -0.112 (inactive) | z-score [4]: 0.0695 (inactive) | z-score [5]: 0.559 (inactive) | composite z-score [6]: 0.165 | composite z-score [7]: 0.0464 | composite z-score (Torsin-1A (Homo sapiens) [8]): 0.846 | composite z-score (Torsin-1A (Homo sapiens) [9]): 0.775 | composite z-score [10]: 1.69

CC(C)c1ccc(NN2C(C(O)c3ccc(B(O)O)cc3)C=CC3C(=O)N(c4ccccc4)C(=O)C32)cc1 (stereo not given)
composite z-score [1]: 0.262 | z-score [2]: -0.0793 (inactive) | z-score [3]: -1.06 (inactive) | z-score [4]: 0.815 (inactive) | z-score [5]: 1.65 (inactive) | composite z-score [6]: 1.26 | composite z-score [7]: 0.108 | composite z-score (Torsin-1A (Homo sapiens) [8]): 0.201 | composite z-score (Torsin-1A (Homo sapiens) [9]): 1.26 | composite z-score [10]: 0.528

COc1ccc(-c2cc3c(c(-c4ccc(Oc5ccccc5)cc4)n2)[Si](C(C)C)(C(C)C)OC3)cn1
composite z-score [1]: -0.394 | z-score [2]: -1.11 (inactive) | z-score [3]: -0.0233 (inactive) | z-score [4]: -0.127 (inactive) | z-score [5]: -0.0129 (inactive) | composite z-score [6]: 0.114 | composite z-score [7]: 0.038 | composite z-score (Torsin-1A (Homo sapiens) [8]): -0.664 | composite z-score (Torsin-1A (Homo sapiens) [9]): -0.336 | composite z-score [10]: 1.08

COC(=O)[C@@]1(Cc2ccccc2)[C@H]2c3cc(C(=O)N(C)C)n(Cc4ccsc4Br)c3C[C@H]2CN1C(=O)c1ccccc1
composite z-score [1]: 0.211 | z-score [2]: -3.35 (inactive) | z-score [3]: -0.166 (inactive) | z-score [4]: 0.58 (inactive) | z-score [5]: 0.751 (inactive) | composite z-score [6]: 1.09 | composite z-score [7]: 0.0737 | composite z-score (Torsin-1A (Homo sapiens) [8]): 0.856 | composite z-score (Torsin-1A (Homo sapiens) [9]): 0.508 | composite z-score [10]: -1.21

C=CCC(OC(C)=O)[C@@H]1[C@@H](N(Cc2cc3ccccc3o2)C(=O)c2cccc3ccccc23)c2cc(OCCCO)ccc2N1C(=O)c1ccc(-c2ccccc2)cc1 (stereo not given in full)
composite z-score [1]: 0.15 | z-score [2]: -1.82 (inactive) | z-score [3]: 0.861 (inactive) | z-score [4]: 1.38 (inactive) | z-score [5]: -0.654 (inactive) | composite z-score [6]: 0.111 | composite z-score [7]: -0.196 | composite z-score (Torsin-1A (Homo sapiens) [8]): 0.736 | composite z-score (Torsin-1A (Homo sapiens) [9]): 0.223 | composite z-score [10]: 0.464

C=C(CCCC)/C(=C/C[C@H](OC(C)=O)c1ccccc1OCCO)c1cc(C(=O)OC)ccc1OC
composite z-score [1]: 0.0205 | z-score [2]: -3.83 (inactive) | z-score [3]: 0.437 (inactive) | z-score [4]: 13.3 (active) | z-score [5]: -0.671 (inactive) | composite z-score [6]: -0.24 | composite z-score [7]: -0.157 | composite z-score (Torsin-1A (Homo sapiens) [8]): -0.266 | composite z-score (Torsin-1A (Homo sapiens) [9]): -0.174 | composite z-score [10]: 0.199

COC(=O)[C@@]1(Cc2ccc(OC)cc2)[C@H]2c3cc(C(=O)N(C)C)n(CCc4ccccn4)c3C[C@H]2CN1C(=O)c1ccccc1
composite z-score [1]: 1.19 | z-score [2]: -2.18 (inactive) | z-score [3]: 0.165 (inactive) | z-score [4]: 1.92 (inactive) | z-score [5]: 0.577 (inactive) | composite z-score [6]: 1.86 | composite z-score [7]: 1.17 | composite z-score (Torsin-1A (Homo sapiens) [8]): -0.128 | composite z-score (Torsin-1A (Homo sapiens) [9]): 1.04 | composite z-score [10]: -0.127

C=C[C@H](CO[Si](CC)(CC)CC)N(Cc1ccc(OC(C)=O)c(OC)c1)S(=O)(=O)c1ccc(Br)cc1
composite z-score [1]: 0.157 | z-score [2]: -4.96 (inactive) | z-score [3]: 0.451 (inactive) | z-score [4]: -0.263 (inactive) | z-score [5]: 0.685 (inactive) | composite z-score [6]: 1.61 | composite z-score [7]: 0.403 | composite z-score (Torsin-1A (Homo sapiens) [8]): 0.837 | composite z-score (Torsin-1A (Homo sapiens) [9]): 0.671 | composite z-score [10]: 1.15

CCC[C@@H]1C[C@@]1(CCC)[C@@H](NC(=O)c1ccccc1)c1cccc(Cl)c1
composite z-score [1]: 2.05 | z-score [2]: -0.246 (inactive) | z-score [3]: 0.0208 (inactive) | z-score [4]: 0.776 (inactive) | z-score [5]: 0.485 (inactive) | composite z-score [6]: 2.17 | composite z-score [7]: 1.32 | composite z-score (Torsin-1A (Homo sapiens) [8]): 0.0875 | composite z-score (Torsin-1A (Homo sapiens) [9]): 0.512 | composite z-score [10]: -1.33

CN(C)CCCCCCNC(=O)[C@H]1C[C@H]2C(=O)N[C@@H](CCCCN)C(=O)N2[C@H]1c1cccc(OCCO)c1
composite z-score [1]: 1.73 | z-score [2]: 0.0574 (inactive) | z-score [3]: 0.949 (inactive) | z-score [4]: 0.688 (inactive) | z-score [5]: 0.691 (inactive) | composite z-score [6]: 2.14 | composite z-score [7]: 0.778 | composite z-score (Torsin-1A (Homo sapiens) [8]): 3.76 | composite z-score (Torsin-1A (Homo sapiens) [9]): 3.35 | composite z-score [10]: 1.43

COC(=O)[C@@]1(CCC(=O)OC(C)(C)C)N=C(c2ccc(OCCCO)cc2)O[C@H]1c1ccccc1N=[N+]=[N-]
composite z-score [1]: 0.174 | z-score [2]: -4.35 (inactive) | z-score [3]: -0.656 (inactive) | z-score [4]: 2.68 (inactive) | z-score [5]: -1.21 (inactive) | composite z-score [6]: -0.0572 | composite z-score [7]: -0.101 | composite z-score (Torsin-1A (Homo sapiens) [8]): -0.184 | composite z-score (Torsin-1A (Homo sapiens) [9]): -0.143 | composite z-score [10]: 0.696

NCCCCCCNC(=O)[C@@H]1C[C@@H]2C(=O)NCC(=O)N2[C@@H]1c1ccc(O)cc1
composite z-score [1]: 0.387 | z-score [2]: -0.402 (inactive) | z-score [3]: -2.2 (inactive) | z-score [4]: -1.07 (inactive) | z-score [5]: 0.0413 (inactive) | composite z-score [6]: 0.718 | composite z-score [7]: -0.104 | composite z-score (Torsin-1A (Homo sapiens) [8]): 1.3 | composite z-score (Torsin-1A (Homo sapiens) [9]): 0.665 | composite z-score [10]: 2.18

O=C1c2ccccc2[C@](Cc2ccccc2I)(C(=O)NCCN2CCOCC2)[C@H](c2ccc(CO)cc2)N1C1CCCCC1
composite z-score [1]: 0.379 | z-score [2]: -3.69 (inactive) | z-score [3]: 0.155 (inactive) | z-score [4]: -0.168 (inactive) | z-score [5]: -0.0922 (inactive) | composite z-score [6]: 0.934 | composite z-score [7]: 0.216 | composite z-score (Torsin-1A (Homo sapiens) [8]): 0.873 | composite z-score (Torsin-1A (Homo sapiens) [9]): 0.469 | composite z-score [10]: 1.52

COC(=O)[C@@]1(Cc2ccc(OC)cc2)[C@@H]2C(=CC(=O)[C@H]2CC(=O)C(=O)N2CCCC2)CN1C(=O)c1ccccc1
composite z-score [1]: 0.292 | z-score [2]: -1.76 (inactive) | z-score [3]: 0.745 (inactive) | z-score [4]: -0.754 (inactive) | z-score [5]: 0.0528 (inactive) | composite z-score [6]: 0.571 | composite z-score [7]: 0.0694 | composite z-score (Torsin-1A (Homo sapiens) [8]): -0.234 | composite z-score (Torsin-1A (Homo sapiens) [9]): 0.31 | composite z-score [10]: -1.35

C=CCOC(=O)[C@H]1[C@@H]2C(=O)O[C@@H](c3ccccc3)[C@@H](c3ccccc3)N2[C@@H](c2ccc(OCCOC(=O)[C@@H]3C[C@@H]4C(=O)N[C@@H](CCCCNC(C)=O)C(=O)N4[C@@H]3c3ccc(O)cc3)cc2)[C@]12C(=O)Nc1ccccc12
composite z-score [1]: 0.39 | z-score [2]: -0.0424 (inactive) | z-score [3]: -0.122 (inactive) | z-score [4]: -0.126 (inactive) | z-score [5]: -0.464 (inactive) | composite z-score [6]: -0.0038 | composite z-score [7]: 0.095 | composite z-score (Torsin-1A (Homo sapiens) [8]): 0.665 | composite z-score (Torsin-1A (Homo sapiens) [9]): 0.505 | composite z-score [10]: 2.05

C=CCOC(=O)[C@@H]1[C@H]2C(=O)O[C@H](c3ccccc3)[C@H](c3ccccc3)N2[C@H](c2ccc(OCCOC(=O)[C@@H]3C[C@@H]4C(=O)NCC(=O)N4[C@@H]3c3ccc(O)cc3)cc2)[C@@]12C(=O)Nc1ccc(I)cc12
composite z-score [1]: 0.828 | z-score [2]: 0.489 (inactive) | z-score [3]: -0.725 (inactive) | z-score [4]: -0.13 (inactive) | z-score [5]: -0.974 (inactive) | composite z-score [6]: -0.259 | composite z-score [7]: 0.029 | composite z-score (Torsin-1A (Homo sapiens) [8]): 0.877 | composite z-score (Torsin-1A (Homo sapiens) [9]): 0.706 | composite z-score [10]: 1.53

COC(=O)[C@@]1(Cc2ccc(F)cc2)[C@H]2c3cc(C(=O)N(C)C)n(Cc4cc(F)c(F)c(F)c4)c3C[C@H]2CN1C(=O)c1ccccc1
composite z-score [1]: 0.283 | z-score [2]: -3 (inactive) | z-score [3]: 0.459 (inactive) | z-score [4]: 1.53 (inactive) | z-score [5]: 0.578 (inactive) | composite z-score [6]: 1.25 | composite z-score [7]: 1.08 | composite z-score (Torsin-1A (Homo sapiens) [8]): -0.272 | composite z-score (Torsin-1A (Homo sapiens) [9]): 0.193 | composite z-score [10]: -0.176
